High-throughput results (PubChem)
Only some compounds are listed: those with a hit (about 3.4% of all), similar ones and a draw of the others.
FBW7 act: human FBW7 E3 ligase activation, primary screen | Q969H0 | AlphaScreen FBW7–phospho-cyclin E peptide binding, activator screen | normalized activity (activation), % at 26.1 µM | 0.13% of 650,000 active | AID 1259310; in the data active means normalized activity above about 1.9%;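 further: purified mutant Fbw7 with reduced substrate affinity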
MITF inh: inhibitors of human MITF; inhibition, % at 2.6 µM; AlphaScreen MITF homodimerization, bead proximity signal; O75030; 0.91% of 650,000 active; in the data active means inhibition above about 50%
Target sequence (O75030 whole entry, looked up): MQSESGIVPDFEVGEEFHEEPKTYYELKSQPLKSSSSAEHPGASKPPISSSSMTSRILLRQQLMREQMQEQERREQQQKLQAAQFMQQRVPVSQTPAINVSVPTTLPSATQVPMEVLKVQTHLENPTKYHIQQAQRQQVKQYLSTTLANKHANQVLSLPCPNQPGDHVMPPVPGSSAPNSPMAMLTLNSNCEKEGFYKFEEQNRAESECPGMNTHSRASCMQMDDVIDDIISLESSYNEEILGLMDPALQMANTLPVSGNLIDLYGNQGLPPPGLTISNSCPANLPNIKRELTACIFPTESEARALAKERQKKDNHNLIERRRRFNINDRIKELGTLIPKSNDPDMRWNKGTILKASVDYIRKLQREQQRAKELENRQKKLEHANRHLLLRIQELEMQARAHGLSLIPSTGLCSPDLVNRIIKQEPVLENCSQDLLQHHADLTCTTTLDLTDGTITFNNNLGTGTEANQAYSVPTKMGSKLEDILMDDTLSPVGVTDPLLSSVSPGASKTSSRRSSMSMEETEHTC
GPR151 activ: human GPR151 activation | Q8TDV0 | PathHunter beta-arrestin GPR151 cells, luminescence | activation, % at 11.2 µM | 1% of 650,000 active | AID 1508602; in the data active means activation above about 4.9%
TEAD-YAP inh: TEAD-YAP interaction inhibition; HEK-TIYL cells, TEAD-Gal4/YAP UAS-luciferase luminescence; inhibition, % at 9.12 µM; 1.4% of 640,000 active; AID 1259422; in the data active means inhibition above about 32%
GPR151 conf act: confirmation of human GPR151 activators; shares compounds with GPR151 activ; GPR151 PathHunter beta-arrestin cells, luminescence, 90 min; % of EA-reagent control over plate median; activation, % at 11.2 µM; 6,700 tested, under 10 active; AID 1508609;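 active means mean percent activation across replicates above the confirmation screen cutoff of 4.91%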
GPR119 counter: GPR119 activation, counter-screen for GPR151 activators; shares compounds with GPR151 activ; AID 1508611; GPR119 PathHunter beta-arrestin cells, luminescence, 90 min; 0 = compound-well median, 100 = enzyme-acceptor control; activation, % at 11.2 µM; 0.3% of 6,700 active;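 active means mean percent activation in the counterscreen above 29.09%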;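 further: counterscreen on off-target GPR119 to flag nonselective hits from the GPR151 activator screen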
Of the large screens only hits and unclear results are named; the others gave an inactive call (follow-up assays come after a bar, where shown); ! = not confirmed by another sample.

CCOC(=O)Cc1c(C)nc2c(-c3ccccc3)c[nH]n2c1=O	GPR151 activ 7.5 | GPR151 conf act inactive | GPR119 counter inactive
COc1cccc(NC(=O)c2ccnc(N3CCC(C(=O)N4CCOCC4)CC3)c2)c1	none
O=[N+]([O-])/C=C/N1CCOCC1	GPR151 activ 5.5 | GPR151 conf act inactive | GPR119 counter inactive
O=C(Nc1cccc(Oc2ccc(C(=O)O)c(C(=O)O)c2)c1)c1ccc(-c2ccccc2)cc1	GPR151 activ 6.9 | GPR151 conf act inactive | GPR119 counter inactive
COc1ccc(NC(=O)c2oc3ccccc3c2NC(=O)c2ccccc2)c(OC)c1	none
CCC(=O)N1CCCc2ccc(NS(=O)(=O)c3ccc(Cl)cc3)cc21	none
Cc1ccc(Nc2cc(C)nn2-c2nc(C)cc(C)n2)cc1	none
Cn1c(=O)oc2cc(S(=O)(=O)Nc3cccnc3)ccc21	none
Cc1cc(C)n(-c2ccc(C(=O)OCC(=O)c3ccccc3)cc2)n1	none
O=C1c2ccccc2C(=O)N1OS(=O)(=O)c1ccccc1	none
CCOCCCNC(=O)c1c(N)n(CCc2ccccc2)c2nc3ccccc3nc12	none
CC(=O)Nc1ccc(S(=O)(=O)Nc2sc3c(c2C(N)=O)CCC(C)C3)cc1 (centres undefined)	none
NS(=O)(=O)c1ccc(CCNC(=O)CSc2nc(NC3CCCCC3)c3ccccc3n2)cc1	GPR151 activ 5.1 | GPR151 conf act inactive | GPR119 counter inactive
COc1ccc(N(CC(=O)NC2CCCCCCC2)S(=O)(=O)c2c(C)noc2C)cc1	none
CCN(CC)C(=O)Cn1cnc2sc(C(=O)Nc3cccc([N+](=O)[O-])c3)c(C)c2c1=O	none
CCOC(=O)c1c(NC(=O)CSc2nnc(CNC(=O)Cc3ccc(OC)cc3)n2C2CCCCC2)sc2c1CCC2	none
CCN(CC)CCN1C(=O)c2ccccc2NC1c1ccc2c(c1)OCO2 (centres undefined)	GPR151 activ 5.3 | GPR151 conf act inactive | GPR119 counter inactive
C=CCCCC(=O)Nc1ccccc1C	none
CCCCc1cc(=O)oc2c(C)c(OCC(=O)OC(C)(C)C)ccc12	GPR151 activ 5.7 | GPR151 conf act inactive | GPR119 counter inactive
Cn1c(=O)c2c(nc(-n3ccnc3)n2Cc2ccc([N+](=O)[O-])cc2)n(C)c1=O	GPR151 activ 5.0 | GPR151 conf act inactive | GPR119 counter inactive
C=CCn1c(=S)[nH]c2sc(C)c(-c3ccc(OC)cc3)c2c1=O	none
Cc1ccc(C2=NS(=O)(=O)N(C)C(C(=O)Nc3ccc(F)cc3F)=C2)cc1	GPR151 activ 11 | GPR151 conf act inactive | GPR119 counter inactive
COc1ccccc1C(=O)Nc1nnc(-c2ccc(Cl)cc2)o1	GPR151 activ 5.5 | GPR151 conf act inactive | GPR119 counter inactive
Cc1cc(C)n(-c2n[nH]c(=O)[nH]c2=O)n1	none
CCOC(=O)C1=C(C)OC(N)=C(C#N)C1c1ccccc1C(F)(F)F (centres undefined)	GPR151 activ 7.1 | GPR151 conf act inactive | GPR119 counter inactive
CCOC(=O)C1CCN(c2c(NCCCc3ccccc3)c(=O)c2=O)CC1	GPR151 activ 9.9 | GPR151 conf act inactive | GPR119 counter inactive
Cc1ccc(N(C(=O)CCc2ccccc2)C2C=CS(=O)(=O)C2)cc1C (centres undefined)	GPR151 activ 5.4 | GPR151 conf act inactive | GPR119 counter inactive
Cc1ccc(C(=O)NCc2ccc(Cl)cc2)o1	GPR151 activ 7.7 | GPR151 conf act inactive | GPR119 counter inactive
O=C1CCC([N+](=O)[O-])C(c2ccc(Cl)c(Cl)c2)N1 (centres undefined)	none
COCCCNC(=O)CCCc1cn(C)c2ccccc12	GPR151 activ 6.6 | GPR151 conf act inactive | GPR119 counter inactive
CC(C)[C@@H](CO)Nc1ccc2ncc(-c3ccc(N(C)C)cc3)n2n1	none
Cc1sc2ncnc(NCc3ccccc3)c2c1C	none
CC(=O)C1C(=O)CC(C)(O)C(C(C)=O)C1c1ccc2c(c1)OCO2 (centres undefined)	none
CCc1ccc(N(CC(=O)OC)S(C)(=O)=O)cc1	none
COC(=O)c1ccc(Nc2nc(C)c([N+](=O)[O-])c(Nc3ccc(C(=O)OC)cc3)n2)cc1	GPR151 activ 13 | GPR151 conf act inactive | GPR119 counter inactive
Cn1nccc1Nc1nc(C(=O)NCc2cccc(C(F)(F)F)c2)cs1	GPR151 activ 8.7 | GPR151 conf act inactive | GPR119 counter inactive
CCCS(=O)(=O)N1CCN(Cc2nc(C(C)(C)C)cs2)CC1	GPR151 activ 8.8 | GPR151 conf act inactive | GPR119 counter inactive
CCC1Oc2ccc(C)cc2N(CC(=O)O)C1=O (centres undefined)	none
COC(=O)CCS(=O)(=O)c1ccc(Oc2ccc(S(=O)(=O)CCC(=O)OC)cc2)cc1	GPR151 activ 5.7 | GPR151 conf act inactive | GPR119 counter inactive
CNC(=O)OCc1ccc(-c2ccc(Cl)cc2)o1	GPR151 activ 5.9 | GPR151 conf act inactive | GPR119 counter inactive
Nc1c(C(=O)N2CCOCC2)cc([N+](=O)[O-])cc1[N+](=O)[O-]	none
CCN(CC)C(=O)c1sc(NC(=O)c2ccc(F)cc2)c(C(=O)OC)c1C	GPR151 activ 5.1 | GPR151 conf act inactive | GPR119 counter inactive
Cn1c(=O)c2c(ncn2CC(O)CN2C(=O)c3ccccc3S2(=O)=O)n(C)c1=O (centres undefined)	GPR151 activ 6.0 | GPR151 conf act inactive | GPR119 counter inactive
CCn1c(N2CCN(C(=O)Nc3ccc(C#N)cc3)CC2)nc2ccccc21	none
Cc1ccc(-n2[nH]c(C)c(C=Nc3cccc(C(=O)O)c3)c2=O)cc1	GPR151 activ 5.4! | GPR151 conf act inactive | GPR119 counter inactive
CCN1CCN(CC(O)COc2ccc3oc4ccccc4c3c2)CC1 (centres undefined)	none
CC(=O)NC1=NC(=O)/C(=C/c2ccc(OCc3ccc([N+](=O)[O-])cc3)cc2)S1	GPR151 activ 5.0 | GPR151 conf act inactive | GPR119 counter inactive
Cc1cccc(C)c1NC(=O)C1c2cccc[n+]2CC(=O)N1CCO (centres undefined)	none
O=C(Nc1ccc(-c2nc3ccc(-c4nc5ccccc5o4)cc3[nH]2)cc1)C1CCCCC1	GPR151 activ 4.9 | GPR151 conf act inactive | GPR119 counter inactive
CC(=O)C1=NN(c2ccc(Cl)cc2)C(c2cccc(OCc3c(Cl)cccc3Cl)c2)N1c1ccc(C)cc1 (centres undefined)	none
CN(C)CCCSC(=N)N	none (no result: TEAD-YAP inh)
CC(=O)Nc1ccc(NC(=O)c2cncc(-c3cccc(N)c3)c2)cc1	none
Cc1nn(-c2ccc(Cl)cc2)c2sc(C(=O)Nc3ccc(C(N)=O)cc3)cc12	GPR151 activ 6.7 | GPR151 conf act inactive | GPR119 counter inactive
NC(=O)CCN(CCC(N)=O)S(=O)(=O)c1ccccc1	GPR151 activ 6.6 | GPR151 conf act inactive | GPR119 counter inactive
Cc1ccc(NS(=O)(=O)c2cn(C)c(=O)n(C)c2=O)cc1C	none
COc1cccc(/C=C(\C#N)c2nn(-c3ccccc3)c(N)c2C#N)c1	none
